High-throughput results (PubChem)
Hits are enriched below; roughly 19% of the tested compounds scored in any of these assays.
TDP1 cell noCPT = qHTS for Inhibitors of human tyrosyl-DNA phosphodiesterase 1 (TDP1): qHTS in cells in absence of CPT; Potency, µM (highest dose often 46.2 µM), for the others: at the highest dose activity change, negative = growth inhibition, actives largely listed as inhibitors; DT40 Tdp1-/- hTDP1 cells, no CPT, ATP luminescence, 48 h; 15% of 420,000 active; AID 686978, 2013; note: potency is the fitted concentration of half-maximal effect; % is set by controls: 0 for no effect and ±100 for the full control effect; nearly all actives have a fitted effect of over 55% in size
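Readout: luminescence from CellTiter-Glo after 30 min in the dark at RT. Cells: DT40 Tdp1-/- with stable hTDP1, 400/well. Exposure: compounds alone, ≥48 hr, 37 °C.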
TDP1 inh = blocks human tyrosyl-DNA phosphodiesterase 1. Potency, µM (doses to about 130 µM), without a hit: top-dose activity change, negative = inhibition, usual class: inhibitors. Q9NUW8. 0.28% of 350,000 active. recombinant TDP1, AlphaScreen DNA substrate cleavage; note: potency is the fitted concentration of half-maximal effect; % is set by controls: 0 for no effect and ±100 for the full control effect; nearly all actives have a fitted effect of over 40% in size
Target sequence (Q9NUW8 whole entry, looked up): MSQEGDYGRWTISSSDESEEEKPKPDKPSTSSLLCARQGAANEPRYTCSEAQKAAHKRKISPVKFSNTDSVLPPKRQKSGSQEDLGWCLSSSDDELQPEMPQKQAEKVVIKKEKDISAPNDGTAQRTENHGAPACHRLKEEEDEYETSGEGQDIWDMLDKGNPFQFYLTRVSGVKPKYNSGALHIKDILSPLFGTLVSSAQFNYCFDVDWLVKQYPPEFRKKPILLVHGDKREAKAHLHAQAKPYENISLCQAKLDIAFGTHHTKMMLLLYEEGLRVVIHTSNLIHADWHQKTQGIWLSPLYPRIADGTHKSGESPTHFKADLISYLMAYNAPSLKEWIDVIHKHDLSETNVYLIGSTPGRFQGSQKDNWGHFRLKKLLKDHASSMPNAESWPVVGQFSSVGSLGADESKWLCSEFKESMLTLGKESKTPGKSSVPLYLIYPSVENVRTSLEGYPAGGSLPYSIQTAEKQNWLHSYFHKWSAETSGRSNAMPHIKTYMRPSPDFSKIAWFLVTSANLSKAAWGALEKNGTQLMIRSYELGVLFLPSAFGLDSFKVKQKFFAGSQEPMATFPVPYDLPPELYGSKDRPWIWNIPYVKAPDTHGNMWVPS
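Tdp1 1 nM final; 15 min RT w/ cpd; substrate 15 nM, 5 min; beads 10 ug/ml, 10 min; AlphaScreen read. Neg ctrl: no enzyme.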
HepG2 tox = HepG2 cytotoxicity, counter-screen for TGF-b inhibitors | Potency, µM (series often up to 46.1 µM), inactives show top-dose activity change, negative = cytotoxicity, usual class: cytotoxic | 0.76% of 410,000 active | HepG2 CAGA-GFP viability, ATP luminescence, 18 h | AID 588856; note: potency is the fitted concentration of half-maximal effect
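CellTiter-Glo luminescence gave cytotoxicity after 18 hours at 37 degrees C. The cells were HepG2 CAGA-GFP in 1% FBS DMEM, stimulated with 500 pg/mL TGF-beta after compound addition. %Activity was normalised to no-cell wells (complete cell-killing) and DMSO (no toxicity), and curves were fitted and classified.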
IL-1B inflam inh = inhibitors of inflammasome signaling (IL-1 beta secretion). THP-1 LPS/ATP IL-1B secretion, AlphaLISA, 16 h; active compounds read low. activity change, % at 57.5 µM. 4.7% of 360,000 active. AID 743279; in the data active = activity change below about -50%; inconclusive = mostly about -30% to -49%; note: % is set by controls: 0 for no effect and ±100 for the full control effect
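Secreted IL-1B measured by AlphaLISA bead assay after 16 h compound exposure of THP-1 cells; compounds (final up to 57.5 uM) added 1 h before LPS (250 ng/mL) and ATP (1.25 mM) stimulation; lower signal means less secretion.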
TGFb inhibitor = blocks TGF-b signaling; HepG2 CAGA-GFP TGF-b/SMAD3 reporter, GFP fluorescence, 18 h; TGF-beta stimulated, 500 pg/mL final; Potency, µM (highest dose often 46.1 µM), inactives show at the highest dose activity, negative = inhibition, actives largely listed as inhibitors; 1.2% of 410,000 active; note: potency is the fitted concentration of half-maximal effect; % is set by controls: 0 for no effect and ±100 for the full control effect; nearly all actives have a fitted effect of over 65% in size
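Using HEPG2 CAGA-GFP reporter cells at 1000 cells/well, we pinned test compounds, stimulated with recombinant TGF-beta (500 pg/mL final) and measured total well GFP after 18 h.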
DT40 TDP1 CPT = DT40-hTDP1 cell growth loss with CPT; Potency, µM (top dose mostly 46.2 µM), without a hit: top-dose activity change, negative = growth inhibition, usual class: inhibitors; chicken DT40 Tdp1-/-;hTDP1 cells + 20 nM CPT, ATP luminescence, 48 h; AID 686979; 12% of 420,000 active; note: potency is the fitted concentration of half-maximal effect; % is set by controls: 0 for no effect and ±100 for the full control effect; nearly all actives have a fitted effect of over 55% in size
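Chicken DT40 Tdp1-/- cells complemented with human TDP1, 400 cells/well, exposed to compounds plus 20 nM camptothecin for at least 48 h at 37 C; viability read as ATP content by CellTiter-Glo luminescence.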
Active calls of the source: *; [ ] = another dose, or the depositor's remark. Unless noted, calls come from the whole dose curve; as a rule, active = well fitted curve in the direction sought with a large enough effect; inconclusive = small, poorly fitted or top-dose-only effect, or another doubt; inactive = no such curve, though single readings can be large; an effect the other way counts as inactive or inconclusive.

Results for COC(=O)[C@@]1(Cc2ccc(F)cc2)[C@H]2c3cc(C(=O)N(C)C)n(CCc4ccc(OC)c(Br)c4)c3C[C@H]2CN1C(=O)c1ccccc1 ?
TDP1 cell noCPT: 9.2µM*; TDP1 inh: 3%; HepG2 tox: -17%; IL-1B inflam inh: 0; TGFb inhibitor: inconclusive; DT40 TDP1 CPT: 10µM*

Results for Cc1c(N/N=C(\C#N)C(=O)c2ccc(Cl)cc2)c(=O)n(-c2ccccc2)n1C ?
TDP1 cell noCPT: 3.7µM*; TDP1 inh: -3%; HepG2 tox: 3%; IL-1B inflam inh: 36; TGFb inhibitor: inconclusive; DT40 TDP1 CPT: 3.7µM*

What do the screens show for `COc1ccc(OC)c(-c2cc(C3CCN(c4cc(Cl)nc(N)n4)CC3)[nH]n2)c1`?
TDP1 cell noCPT: 21µM*; TDP1 inh: 10%; HepG2 tox: -30%; IL-1B inflam inh: -6; TGFb inhibitor: inconclusive; DT40 TDP1 CPT: 13µM*

What do the screens show for `Oc1c(C(Nc2ccccn2)c2ccccn2)ccc2cccnc12` (stereo not given)?
TDP1 cell noCPT: 0.82µM*; TDP1 inh: 9%; HepG2 tox: -16%; IL-1B inflam inh: 93; TGFb inhibitor: -19%; DT40 TDP1 CPT: 0.82µM*

What do the screens show for `COCCNC(=O)C1(C)Cc2c(-c3cccc(C(N)=O)c3)ccnc2O1` (stereo not given)?
TDP1 cell noCPT: -19%; HepG2 tox: -15%; IL-1B inflam inh: 72; TGFb inhibitor: -9%; DT40 TDP1 CPT: inconclusive

What do the screens show for `Cc1ccc(Sc2ccc(CN3CCCC3)cc2[N+](=O)[O-])cc1`?
TDP1 cell noCPT: 5.8µM*; TDP1 inh: 5%; HepG2 tox: -38%; IL-1B inflam inh: 0; TGFb inhibitor: inconclusive; DT40 TDP1 CPT: 6.5µM*

Results for CC1CCN(CC(O)COC2CCC(C(C)(C)C)CC2)CC1 (stereo not given) ?
TDP1 cell noCPT: 18µM*; TDP1 inh: 2%; HepG2 tox: -33%; IL-1B inflam inh: inconclusive; TGFb inhibitor: 10%; DT40 TDP1 CPT: 23µM*

Results for CCOc1cc(/C=N/NC(=O)c2ccc(NC(=O)C3CC3)cc2)ccc1O ?
TDP1 cell noCPT: -18%; TDP1 inh: 0%; HepG2 tox: -17%; IL-1B inflam inh: inconclusive; TGFb inhibitor: -5%; DT40 TDP1 CPT: inconclusive

How did COc1ccc(C(C(=O)NCC2CCCO2)N(C(=O)CNC(=O)c2ccco2)c2cc(C)ccc2C)cc1OC (stereo not given) do in these assays?
TDP1 cell noCPT: -3%; TDP1 inh: -7%[0.0935 µM]; HepG2 tox: 11%; IL-1B inflam inh: -14; TGFb inhibitor: 3%; DT40 TDP1 CPT: 0%

What do the screens show for `COc1cccc(N2CCN(C(C)C(=O)NC34CC5CC(CC(C5)C3)C4)CC2)c1` (stereo not given)?
TDP1 cell noCPT: 16µM*; HepG2 tox: -12%; IL-1B inflam inh: -15; TGFb inhibitor: -2%; DT40 TDP1 CPT: inconclusive

What do the screens show for `Cc1oc(-c2ccc(F)cc2)nc1CN(Cc1ccccn1)CC1CCCO1` (stereo not given)?
TDP1 cell noCPT: 29µM*; TDP1 inh: 6%; HepG2 tox: 11%; IL-1B inflam inh: 21; TGFb inhibitor: 12%; DT40 TDP1 CPT: inconclusive

Results for COc1cccc(Nc2ccc3cc(S(=O)(=O)N4CCC(C)CC4)ccc3n2)c1 ?
TDP1 cell noCPT: 15µM*; TDP1 inh: -3%; HepG2 tox: -30%; TGFb inhibitor: inconclusive; DT40 TDP1 CPT: inconclusive

How did COc1ccccc1CNC(=O)Cn1c(-c2cccs2)cc2cc(F)ccc21 do in these assays?
TDP1 cell noCPT: inconclusive; TDP1 inh: 5%; HepG2 tox: 2%; TGFb inhibitor: 15%; DT40 TDP1 CPT: inconclusive
